The values below come from PubChem BioAssay (Tox21).

A short description of assay [1]: qHTS assay to test for compound auto fluorescence at 535 nm (green) in HEK293 cells (AID 720680). Further: on the % scale 0 is the no-effect control and ±100 the full control effect. For orientation: Quantitative high-throughput screening tests each substance at several concentrations.
A short description of assay [2]: qHTS assay to test for compound auto fluorescence at 460 nm (blue) in HEK293 cell free culture (AID 720681). Further: on the % scale 0 is the no-effect control and ±100 the full control effect. Summed up: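 Test compounds were pinned into cell-free culture medium (DMEM with 10% FBS) and fluorescence was read directly at Ex/Em 405/460 nm. Signals were expressed as fluorescence equivalents of triamterene, with DMSO vehicle as control.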
Assay [3] can be described thus: qHTS assay to test for compound auto fluorescence at 535 nm (green) in HEK293 cell free culture (AID 720682). Further: on the % scale 0 is the no-effect control and ±100 the full control effect. Summed up:
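Steps: dispense DMEM/10% FBS into empty wells; pin in compound or DMSO; measure fluorescence at 485/535 nm. Values are fluorescein equivalents.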

Assay [4] is described as follows: qHTS assay to test for compound auto fluorescence at 590 nm (red) in HEK293 cell free culture (AID 720683). Further: on the % scale 0 is the no-effect control and ±100 the full control effect. Summed up: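 Tox21 10K library compounds were pinned into cell-free DMEM with 10% FBS and fluorescence was read at excitation 540 nm. Activity is expressed as Rose Bengal sodium equivalency.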
A short description of assay [5]: qHTS assay to test for compound auto fluorescence at 590 nm (red) in HepG2 cell free culture (AID 720684). Further: on the % scale 0 is the no-effect control and ±100 the full control effect. Summed up: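 Readout: intrinsic compound fluorescence at 590 nm emission after 540 nm excitation, scaled to Rose Bengal sodium. Matrix was cell-free MEM with 10% FBS; DMSO vehicle wells served as control.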
Assay [6] is described as follows: qHTS assay to test for compound auto fluorescence at 460 nm (blue) in HepG2 cell free culture (AID 720685). Further: on the % scale 0 is the no-effect control and ±100 the full control effect. Summed up:
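Cell-free plates of MEM plus 10% FBS received 23 nL compound or DMSO vehicle; blue-channel (405/460 nm) intensity scored against triamterene as reference fluorophore.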

Assay [7] is described as follows: qHTS assay to test for compound auto fluorescence at 535 nm (green) in HepG2 cell free culture (AID 720686). Further: on the % scale 0 is the no-effect control and ±100 the full control effect.
The nature of assay [8]: qHTS assay to test for compound auto fluorescence at 460 nm (blue) in HepG2 cells (AID 720687). Further: on the % scale 0 is the no-effect control and ±100 the full control effect. Summed up: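 Cells (2,000/well in MEM with 10% FBS) attached overnight at 37 C, then were exposed to compound or DMSO for 1 hr at 37 C, 5% CO2. Fluorescence read at Ex/Em 405/460 nm, expressed as triamterene-equivalent signal.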
Assay [9] has as its target Glucocorticoid receptor (Homo sapiens) (UniProt P04150). Description: qHTS assay to identify small molecule agonists of the glucocorticoid receptor (GR) signaling pathway (AID 720691; active means well fitted activation curve with a large enough effect in the signal ratio in the repeat runs, not every such curve was filed as active; the % refers to the signal ratio; further: on the % scale 0 is the no-effect control and ±100 the full control effect). Summed up:
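Compounds in DMSO, alongside positive controls, were added to GR-bla HeLa reporter cells and incubated 18 h at 37 C; GRE-driven beta-lactamase was detected by fluorescence after 2 h with FRET substrate at room temperature.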

Assay [10] shares this target. Briefly: qHTS assay to identify small molecule antagonists of the glucocorticoid receptor (GR) signaling pathway (AID 720692; active means well fitted inhibition curve with a large enough effect in the signal ratio in the repeat runs, not every such curve was filed as active; the % refers to the signal ratio; further: potency means the concentration at half of the fitted maximal effect). Summed up: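 In a 1536-well cell format, compounds were added 4 h after seeding GR-bla HeLa cells, together with dexamethasone at 5 nM final; reporter activity was measured by FRET-substrate fluorescence following 18 h at 37 C.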
Assay [11] in a line: qHTS assay to identify small molecule antagonists of the glucocorticoid receptor (GR) signaling pathway - cell viability counter screen (AID 720693). Further: nearly all actives have a fitted effect of over 55% in size. Further: potency means the concentration at half of the fitted maximal effect.
Assay [12] in a line: qHTS assay to identify small molecule antagonists of the androgen receptor (AR) signaling pathway - cell viability counter screen (AID 743033; further: nearly all actives have a fitted effect of over 45% in size; further: potency means the concentration at half of the fitted maximal effect).
Assay [13] can be described thus: qHTS assay to identify small molecule antagonists of the androgen receptor (AR) signaling pathway using the MDA cell line - cell viability counter screen (AID 743041; further: nearly all actives have a fitted effect of over 45% in size; further: potency means the concentration at half of the fitted maximal effect). Summed up: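 qHTS viability read-out; MDA-kb2 AR-luc; R1881-stimulated; 16 h exposure at 37C, 0% CO2; CellTiter-Fluor, 30 min; fluorescence intensity.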
Assay [14] in a line: qHTS assay for identifying genotoxic compounds that show differential cytotoxicity against isogenic chicken DT40 cell lines with known DNA damage response pathways - wild type cell line (AID 743012). Further: on the % scale 0 is the no-effect control and ±100 the full control effect; nearly all actives have a fitted effect of over 60% in size. Summed up: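 Viability of DNA repair-proficient chicken DT40 cells was assessed by CellTiter-Glo luminescence following 40 h compound exposure at 37 C/5% CO2.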
A short description of assay [15]: qHTS assay for identifying genotoxic compounds that show differential cytotoxicity against isogenic chicken DT40 cell lines with known DNA damage response pathways - Rev3 mutant cell line (AID 743014). Further: nearly all actives have a fitted effect of over 55% in size. Further: potency means the concentration at half of the fitted maximal effect.
The nature of assay [16]: qHTS assay for identifying genotoxic compounds that show differential cytotoxicity against isogenic chicken DT40 cell lines with known DNA damage response pathways - Rad54/Ku70 mutant cell line (AID 743015). Further: nearly all actives have a fitted effect of over 60% in size. Further: potency means the concentration at half of the fitted maximal effect.
In assay [17] the target is Androgen receptor (Homo sapiens) (UniProt P10275). Description: qHTS assay to identify small molecule agonists of the androgen receptor (AR) signaling pathway using the MDA cell line (AID 743040; further: on the % scale 0 is the no-effect control and ±100 the full control effect; nearly all actives have a fitted effect of over 20% in size). Summed up:
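Agonist activity is measured as luciferase luminescence in human MDA-kb2 cells whose MMTV reporter responds to both AR and GR. Compounds in DMSO incubate 16 h at 37C, 0% CO2, and ONE-Glo is read after 30 min.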

The target is the same in assay [18]. Description: qHTS assay to identify small molecule antagonists of the androgen receptor (AR) signaling pathway using the MDA cell line (AID 743042; further: potency means the concentration at half of the fitted maximal effect; nearly all actives have a fitted effect of over 55% in size). Summed up: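 MDA-kb2 cells (human breast carcinoma, stably carrying an MMTV-luciferase reporter responsive to AR and GR) were plated at 3,000 cells/well and preincubated 5 hr at 37C, then given compound plus R1881 agonist for 16 h. ONE-Glo luminescence was read.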

Structures are written as SMILES. Several values for one entry are separate records, joined by “and”; a condition that tells them apart may be missing. Equal values may be shown once. Inconclusive results are not listed. More than one record can exist for a structure, and the calls need not agree. Activity calls are given as the source filed them. Unless noted, the call rests on the fitted dose curve; in most records, active means well fitted curve in the direction sought with a large enough effect in the repeat runs; inconclusive means weak or mixed curves; inactive means no such curve, though single readings can be large; an effect the other way counts as inactive or inconclusive.

Glucocorticoid receptor (Homo sapiens), sequence (P04150 whole entry, looked up): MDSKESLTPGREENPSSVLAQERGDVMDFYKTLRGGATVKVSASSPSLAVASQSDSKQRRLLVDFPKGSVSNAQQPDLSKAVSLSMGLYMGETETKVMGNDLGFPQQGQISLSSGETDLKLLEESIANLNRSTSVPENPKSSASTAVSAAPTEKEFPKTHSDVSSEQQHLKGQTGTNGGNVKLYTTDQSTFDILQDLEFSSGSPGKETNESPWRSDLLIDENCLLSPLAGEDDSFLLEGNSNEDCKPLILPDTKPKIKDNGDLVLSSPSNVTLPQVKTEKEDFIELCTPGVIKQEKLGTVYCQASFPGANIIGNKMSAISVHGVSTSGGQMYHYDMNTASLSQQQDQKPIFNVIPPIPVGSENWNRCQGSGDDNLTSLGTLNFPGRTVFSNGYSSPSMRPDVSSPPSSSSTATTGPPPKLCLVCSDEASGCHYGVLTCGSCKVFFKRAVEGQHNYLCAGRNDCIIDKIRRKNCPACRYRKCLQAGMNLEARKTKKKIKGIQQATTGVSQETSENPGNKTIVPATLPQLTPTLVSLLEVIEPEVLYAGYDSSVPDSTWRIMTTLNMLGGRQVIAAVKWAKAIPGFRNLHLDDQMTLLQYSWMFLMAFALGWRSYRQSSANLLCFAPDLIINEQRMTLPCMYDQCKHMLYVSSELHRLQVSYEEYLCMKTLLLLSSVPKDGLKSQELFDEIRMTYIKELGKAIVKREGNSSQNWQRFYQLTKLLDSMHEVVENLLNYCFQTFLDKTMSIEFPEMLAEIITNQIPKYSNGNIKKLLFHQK
Androgen receptor (Homo sapiens), sequence (P10275 whole entry, looked up): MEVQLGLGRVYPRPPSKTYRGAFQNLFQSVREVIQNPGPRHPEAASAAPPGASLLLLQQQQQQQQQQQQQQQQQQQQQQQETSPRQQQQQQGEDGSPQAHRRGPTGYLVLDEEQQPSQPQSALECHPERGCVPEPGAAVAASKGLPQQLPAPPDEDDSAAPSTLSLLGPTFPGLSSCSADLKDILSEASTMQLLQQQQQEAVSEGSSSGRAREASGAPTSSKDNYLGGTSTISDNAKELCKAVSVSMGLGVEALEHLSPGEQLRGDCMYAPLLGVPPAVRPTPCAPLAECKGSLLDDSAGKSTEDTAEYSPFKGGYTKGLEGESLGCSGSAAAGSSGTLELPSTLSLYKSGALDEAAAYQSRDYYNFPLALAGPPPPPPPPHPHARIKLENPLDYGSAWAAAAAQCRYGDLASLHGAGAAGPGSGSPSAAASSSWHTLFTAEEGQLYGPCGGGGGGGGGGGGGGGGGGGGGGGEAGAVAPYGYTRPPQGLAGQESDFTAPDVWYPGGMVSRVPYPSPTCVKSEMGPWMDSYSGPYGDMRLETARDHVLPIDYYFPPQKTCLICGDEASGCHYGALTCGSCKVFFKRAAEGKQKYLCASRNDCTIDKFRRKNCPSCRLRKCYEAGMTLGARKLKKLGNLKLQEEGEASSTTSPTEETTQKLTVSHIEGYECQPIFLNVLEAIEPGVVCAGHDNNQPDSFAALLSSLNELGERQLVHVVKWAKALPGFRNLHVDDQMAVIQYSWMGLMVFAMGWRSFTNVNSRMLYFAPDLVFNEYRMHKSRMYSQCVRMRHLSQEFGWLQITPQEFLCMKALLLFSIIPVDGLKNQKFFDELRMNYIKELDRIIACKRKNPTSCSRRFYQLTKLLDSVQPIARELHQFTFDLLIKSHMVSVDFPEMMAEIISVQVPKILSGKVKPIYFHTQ

Consider `CCCCCCCCCCn1cc[n+](C)c1`, for which the compound was called inactive in assay [1], in assay [2], in [3], in assay [4], in assay [5] and in assay [6]. For the same compound, the call in [7], in assay [8] and in assay [9] was inactive. Moreover, the Potency in assay [10] is 15.6 µM (active) and 39.1 µM (active); in assay [11], 49.5 µM (active) and 40 µM (active) and 48.9 µM (active); in [12], 2.48 µM (active); in assay [13], 872 nM (active) and 559 nM (active) and 193 nM (active).
On to `COP(=O)(OC)C(O)C(Cl)(Cl)Cl` (stereo unspecified), for which the result in [1], in [2], in assay [3], in assay [4], in [5] and in assay [6] was inactive. For the same compound, the compound was called inactive in assay [7], in assay [8] and in assay [9]. Also, the Potency entry in assay [10], in assay [11], in assay [14], in assay [15], in assay [16] and in [12] was “inactive” in each case. Besides, the Potency result in assay [13] is “inactive”.
For `CCCCCC[n+]1ccccc1`, the result in assay [1], in [2], in assay [3], in assay [4], in assay [5] and in assay [6] was inactive. In addition, the call in assay [7] and in assay [8] was inactive. For the same compound, the Potency entry in [11] is “inactive”. Besides, the Potency in assay [12] was 55.5 µM (active) and 55.3 µM (active) and inactive.
Take `CCCC[n+]1ccccc1`: the outcome in assay [1], in assay [2], in assay [3], in [4], in assay [5] and in [6] was inactive. Further, the result in assay [7] and in assay [8] was inactive. Also, the Potency entry in [11], in assay [15], in assay [16], in assay [12] and in assay [13] was “inactive” throughout.
In the case of `C[C@]12CCC(=O)C=C1CC[C@@H]1[C@@H]2CC[C@]2(C)C(=O)CC[C@@H]12`, the compound was called inactive in [1], in assay [2], in [3], in [4], in assay [5] and in [6]. Moreover, the call in [7] and in assay [8] was inactive. Moreover, the Potency result in assay [11], in assay [12] and in assay [13] was “inactive” in each case. Moreover, the Potency in assay [15] is 29.8 µM (active) and 47.7 µM (active) and 54.5 µM (active); in assay [16], 26.6 µM (active) and 42.5 µM (active) and 27.3 µM (active).
`O=C(O)c1ccccc1O`: in assay [3], the result was inactive. Moreover, the Potency entry in assay [11], in [14], in assay [15], in assay [16], in [12] and in assay [13] was “inactive” throughout.
As to `CCC[N+]1(C)CCCC1`, the compound was classed as inactive in assay [1], in assay [2], in assay [3], in assay [4], in assay [5] and in [6]. The outcome in assay [7] and in [8] was inactive. The Potency result in assay [11], in assay [15], in [16], in [12] and in assay [13] was “inactive” throughout.
Regarding `CCCCCCCCCCCC(=O)O`, the result in assay [1], in assay [2], in assay [3], in [4], in assay [5] and in assay [6] was inactive. The compound was called inactive in assay [7] and in assay [8]. Also, the Potency entry in assay [11], in assay [14], in [15], in assay [12] and in [13] was “inactive” each time. Besides, the Potency in assay [16] is 27.4 µM (active).
`O=C(O)C(Cl)(Cl)Cl`: the compound was called inactive in [1], in assay [2], in assay [3], in assay [4], in assay [5] and in [6]. Further, the call in [7] and in assay [8] was inactive. The Potency entry in assay [11], in assay [15], in assay [16], in assay [12] and in assay [13] was “inactive” each time.
For `COP(=O)(OC)OC=C(Cl)Cl`, the compound was classed as inactive in assay [1], in assay [2], in assay [3], in assay [4], in assay [5] and in assay [6]. In addition, the call in assay [7] and in assay [8] was inactive. Moreover, the Potency result in assay [11], in assay [12] and in assay [13] was “inactive” in each case. Moreover, the Potency in [15] was 11.9 µM (active) and inactive; in [16], 13.3 µM (active) and inactive.
Consider `CCCC[n+]1ccc(C)cc1`, for which the compound was called inactive in assay [1], in assay [2], in assay [3], in assay [4], in assay [5] and in [6]. In addition, the result in assay [7] and in assay [8] was inactive. In addition, the Potency result in [11], in assay [12] and in [13] was “inactive” in each case. Also, the Potency entry in assay [15] is “inactive and 60.8 µM (active)”; in assay [16], “inactive and 48.3 µM (active) and 60.8 µM (active)”.
As for `Nc1ccc(-c2ccc(N)c(Cl)c2)cc1Cl`, the result in [1], in [2], in [3], in assay [4], in assay [5] and in [6] was inactive. Further, the result in [7] and in assay [8] was inactive. The Potency was 19.6 µM (active) and 11.5 µM (active) and 19.5 µM (active) in assay [10]; 48.8 µM (active) and 28.6 µM (active) and 54.5 µM (active) in assay [15]; 61.4 µM (active) and 50.8 µM (active) and 54.5 µM (active) in assay [16]. Further, the Potency entry in assay [11], in [12] and in assay [13] was “inactive” each time.
For the compound `CCCC[n+]1ccccc1C`, the outcome in [1], in [2], in [3], in [4], in [5] and in assay [6] was inactive. Besides, the result in assay [7] and in assay [8] was inactive. In addition, the Potency result in assay [11], in assay [14], in [15], in assay [16], in assay [12] and in assay [13] was “inactive” in each case.
Regarding `Oc1cccc2cccnc12`, the compound was called inactive in assay [1], in assay [2], in [3], in assay [4], in [5] and in [6]. Besides, the compound was called inactive in [7] and in assay [8]. The Potency result in assay [11] is “inactive”.
As to `CC(=O)[O][Hg][c]1ccccc1`, the compound was classed as inactive in assay [1], in assay [2], in assay [3], in assay [4], in assay [5] and in assay [6]. Moreover, the outcome in assay [7], in [8] and in assay [17] was inactive. Further, the Potency in assay [11] is 952 nM (active) and 485 nM (active) and 436 nM (active); in [15], 376 nM (active) and 152 nM (active) and 122 nM (active); in assay [16], 237 nM (active) and 152 nM (active) and 86.3 nM (active); in assay [12], 5.35 µM (active) and 1.37 µM (active) and 1.95 µM (active); in [13] it was 5.31 µM (active) and 3.82 µM (active) and 3.06 µM (active); in assay [18] it was 2.98 µM (active) and 1.92 µM (active) and 2.17 µM (active).
For the compound `COc1ccccc1N`, the compound was called inactive in assay [1], in assay [2], in assay [3], in [4], in [5] and in [6]. Besides, the result in [7] and in [8] was inactive. The Potency result in [11], in [15], in assay [16], in [12] and in assay [13] was “inactive” in each case.
On to `CCCCCCn1cc[n+](C)c1`, for which the compound was called inactive in assay [1], in assay [2], in assay [3], in [4], in [5] and in assay [6]. Besides, the compound was classed as inactive in assay [7] and in assay [8]. In assay [11], the Potency result was “inactive”. Moreover, the Potency in [13] was 31.9 µM (active) [middle of 5 runs].
Turning to `O=C(O)CC(O)(CC(=O)O)C(=O)O`, the result in assay [1], in [2], in assay [3], in assay [4], in assay [5] and in assay [6] was inactive. Further, the compound was called inactive in assay [7] and in [8]. The Potency result in assay [11], in [15], in assay [16], in assay [12] and in assay [13] was “inactive” throughout.
